From PubChem BioAssay AID1159580 (chemical genetic matrix, 2015)
Where “and” joins values, the source holds several entries; their conditions need not be identical. Equal values may be shown once. Among all 5,500 compounds or so, about 2,000 (36%) were called active. Another 18% or so got no clear call; they are omitted. Rule as the data show it: active = normalized growth mostly below about 0.91 (no sharp cut-off); inconclusive = no clear call, values can overlap the other calls; inactive = mostly above about 0.92. The list shows a part of the results.

Assay: chemical genetic growth profiling, strain panel (AID 1159580);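 also: tested at 20 µM; growth read once vehicle control cultures reached saturation at 30 °C; 1 = growth at the plate median or of vehicle wells; lower values mean less growth of the strain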
Details: S. cerevisiae deletion strains, growth OD

Measured: normalized growth

CN(C)C(=O)C(CCN1CCC(O)(c2ccc(Cl)cc2)CC1)(c1ccccc1)c1ccccc1
active: locus YER155C, strain BEM2 (second series), hits give low values 0.843
inactive: locus YAL013W, strain DEP1, hits give low values 1.01 | locus YAL021C, strain ccr4, hits give low values 0.984 | locus YAL026C, strain drs2, hits give low values 0.999 | locus YAL030W, strain snc1, hits give low values 1 | locus YAL040C, strain CLN3, hits give low values 0.979 | locus YBL061C, strain skt5, hits give low values 0.99 | locus YBR009C, strain hhf1, hits give low values 0.993 | locus YBR021W, strain FUR4, hits give low values 0.977 | locus YBR023C, strain chs3, hits give low values 1.01 | locus YBR171W, strain sec66, hits give low values 0.988 | locus YBR229C, strain ROT2, hits give low values 0.997 | locus YBR231C, strain swc5, hits give low values 0.965 | locus YBR279W, strain paf1, hits give low values 0.995 | locus YCL011C, strain gbp2, hits give low values 0.989 | locus YCL016C, strain dcc1, hits give low values 0.994 | locus YCL029C, strain bik1, hits give low values 1.03 | locus YCL061C, strain MRC1 (second series), hits give low values 0.996 | locus YCL061C, strain MRC1, hits give low values 0.988 | locus YCL069W, strain vba3, hits give low values 0.991 | locus YCR088W, strain abp1, hits give low values 1 | locus YDL005C, strain med2, hits give low values 0.988 | locus YDL035C, strain GPR1, hits give low values 0.965 | locus YDL040C, strain nat1, hits give low values 0.994 | locus YDL074C, strain BRE1, hits give low values 0.979 | locus YDL101C, strain DUN1, hits give low values 1 | locus YDL134C, strain PPH21, hits give low values 1.01 | locus YDL185W, strain tfp1, hits give low values 1.02 | locus YDL192W, strain arf1, hits give low values 1.02 | locus YDR001C, strain nth1, hits give low values 1 | locus YDR069C, strain doa4, hits give low values 1 | locus YDR101C, strain arx1, hits give low values 1.01 | locus YDR137W, strain rgp1, hits give low values 1.11 | locus YDR150W, strain NUM1, hits give low values 1.01 and 0.999 | locus YDR159W, strain sac3, hits give low values 0.999 | locus YDR162C, strain NBP2, hits give low values 1 | locus YDR195W, strain ref2 0.949 | locus YDR297W, strain sur2, hits give low values 1 | locus YDR318W, strain mcm21, hits give low values 1.01 | locus YDR334W, strain swr1, hits give low values 1.01 | locus YDR335W, strain msn5, hits give low values 1 | locus YDR363W, strain ESC2, hits give low values 0.967 | locus YDR388W, hits give low values 1.02 | locus YDR392W, strain spt3, hits give low values 0.797 | locus YDR502C, strain sam2, hits give low values 1.01 | locus YEL003W, strain gim4, hits give low values 0.993 | locus YEL037C, strain rad23, hits give low values 1 | locus YEL061C, strain CIN8 (second series), hits give low values 1.01 | locus YEL061C, strain CIN8, hits give low values 1 | locus YER002W, strain NOP16, hits give low values 1.01 | locus YER015W, strain faa2, hits give low values 0.967 | locus YER016W, strain bim1, hits give low values 0.996 | locus YER110C, hits give low values 1.02 | locus YER111C, strain swi4, hits give low values 0.98 | locus YER155C, strain BEM2, hits give low values 1.01 | locus YER167W, strain BCK2, hits give low values 0.981 | locus YFR010W, strain ubp6, hits give low values 0.988 | locus YGL078C, strain dbp3, hits give low values 1.01 | locus YGL086W, strain mad1, hits give low values 0.989 | locus YGL167C, strain pmr1, hits give low values 0.99 | locus YGL173C, strain kem1, hits give low values 0.981 | locus YGL227W, strain vid30, hits give low values 1 | locus YGL240W, strain doc1, hits give low values 0.956 | locus YGL248W, strain PDE1, hits give low values 1 | locus YGL253W, strain hxk2, hits give low values 1.02 | locus YGR078C, strain PAC10, hits give low values 1 and 0.987 | locus YGR135W, strain pre9, hits give low values 1.01 | locus YGR229C, strain SMI1, hits give low values 1.01 | locus YGR252W, strain gcn5, hits give low values 0.871 | locus YHR013C, strain ard1, hits give low values 0.955 | locus YHR027C, strain rpn1, hits give low values 0.999 | locus YHR030C, strain SLT2, hits give low values 1.01 and 0.969 | locus YHR079C, strain IRE1 (second series), hits give low values 1.02 | locus YHR079C, strain IRE1, hits give low values 0.987 | locus YHR094C, strain hxt1, hits give low values 1.01 | locus YHR129C, strain ARP1, hits give low values 1 | locus YHR142W, strain chs7, hits give low values 1.01 | locus YHR200W, strain rpn10, hits give low values 0.997 | locus YIL066C, strain RNR3, hits give low values 1 | locus YIL073C, strain SPO22, hits give low values 1.05 | locus YIL125W, strain kgd1, hits give low values 1.01 | locus YIR030C, strain dcg1, hits give low values 1.02 | locus YJL092W, strain hpr5, hits give low values 0.994 | locus YJL095W, strain BCK1 (second series), hits give low values 0.993 | locus YJL095W, strain BCK1, hits give low values 1 and 0.99 | locus YJL115W, strain asf1, hits give low values 0.978 | locus YJL129C, strain trk1, hits give low values 0.941 | locus YJL134W, strain LCB3, hits give low values 1.01 | locus YJL154C, strain vps35, hits give low values 0.998 | locus YJL164C, strain tpk1, hits give low values 0.994 | locus YJL166W, strain qcr8, hits give low values 0.967 | locus YJL168C, strain set2, hits give low values 1.01 | locus YJL187C, strain SWE1 (second series), hits give low values 1.02 | locus YJR043C, strain POL32, hits give low values 0.986 | locus YJR066W, strain TOR1, hits give low values 0.928
